Compound activity: PubChem BioAssay, several laboratories
An excerpt weighted towards active compounds, which were near 3.1% of everything screened.
ARNT TACC3 PPI – disruptors of human ARNT/TACC3 interaction; AlphaScreen His-ARNT PAS-B/GST-TACC3 binding, luminescence; TACC3 fragment carries E629A point mutation; inhibition, % at 9.99 µM; Q9Y6A5; 390,000 tested, 0.66% active;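 active means mean inhibition of replicates at least 50% and at least half of replicates each reaching 50%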;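 further: 0% = complete ARNT plus TACC3 wells and 100% = ARNT alone without TACC3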
HSP90 inh – inhibitors of HSP90 luciferase refolding in rabbit reticulocyte lysate; luciferase refolding luminescence, 3 h; inhibition, % at 5.6 µM; 290,000 tested, 0.91% active; AID 1789;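 active means inhibition above the screen-wide mean plus 3 SD, computed separately per campaign, cut at about 16% in these data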;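 further: 0% = DMSO wells and 100% = 60 µM geldanamycin wells; inhibitors lower the luminescence because luciferase stays unfolded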
HSF1 inhib – HSF1 inhibition. 300,000 tested, 0.77% active. AID 2098. NIH3T3-HGL HSE-luciferase, MG132-induced, luminescence 8 h; hits give low values. activity change, negative = inhibition, % at 7.5 µM (by protocol);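 active means more than half of replicate wells show activity change below -50%, luminescence cut by over half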;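 further: luciferase reports HSF-1 transcriptional activity via heat shock element; 0% = median of DMSO wells and -100% = zero luminescence signal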
HSF-1 act – increases HSF-1 driven luciferase reporter signal | NIH3T3-HGL HSF-1 luciferase reporter, MG132, 8 h; 100% = twice DMSO control signal | activation, % at 9 µM | 300,000 tested, 1.7% active;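 active means mean replicate activation of at least 50% with a set share of replicates each reaching 50%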;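 further: 0% = median of the neutral control wells and 100% = twice that signal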
HIF activator – HIF pathway transcriptional activation; U2OS HRE-luciferase reporter, luminescence; normalized: DMSO 0%, desferrioxamine 100%; activation, % at 7.5 µM (by protocol); 300,000 tested, 0.32% active;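 active means mean activation of at least 10% of the iron chelator positive control signal, with at least half of replicates also reaching 10%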
Numbers without * were called inactive; / = no result given; + = active, no number.

SMILES	ARNT TACC3 PPI	HSP90 inh	HSF1 inhib	HSF-1 act	HIF activator
O=C(c1cnccn1)N1CC[C@@H]2[C@@H](CO)Nc3ccc(-c4ccccc4)cc3[C@@H]21	2	/	/	/	/
O=C(NCc1ccc(F)cc1)[C@H]1[C@H](CO)[C@H]2Cn3c(cccc3=O)[C@@H]1N2Cc1ccncc1	-15	/	/	/	/
Cc1noc(C)c1NC(=O)N(C)C[C@@H]1Oc2ccc(NC(=O)Nc3ccc(C(F)(F)F)cc3)cc2CC(=O)N([C@@H](C)CO)C[C@@H]1C	-8	/	/	/	/
O=C(Nc1ccc2c(c1)OCCO2)c1cccc(C(=O)Nc2ccc3c(c2)OCCO3)c1	40	-2	20	40	1
COC1(OC)N=C(N)C2(C#N)C(c3cccc(Oc4ccccc4)c3)C12C#N (configuration not stated)	2	1	1	-8	0
CC(=O)N(C)C[C@@H]1Oc2cc(-c3ccc(C#N)cc3)ccc2S(=O)(=O)N([C@H](C)CO)C[C@@H]1C	+	/	/	/	/
Nc1ccc(C2=Nc3cccc4cccc(c34)N2)cc1	-2	2	31	73*	0
CC(C)c1ccc2oc(=O)cc(CN3CCCCC3)c2c1	-1	1	-54*	-62	-1
Cc1cccc(C(c2c(C)nn(-c3ccccc3)c2N)c2c(C)nn(-c3ccccc3)c2N)c1	-1	-3	68	83*	0
O=C(O)CC1=C(Nc2ccccc2)C(=O)N(c2ccccc2)C1c1ccc(Br)cc1 (configuration not stated)	4	-7	38	57*	3
Clc1nc(-c2ccccn2)nc2scc(-c3ccccc3)c12	60*	1	-7	4	1
Cc1ccc(-c2cc(C(=O)NCCCN3CCOCC3)no2)cc1	-21	6	-76*	-79	-3
CCOC(=O)c1c(NC(C)=O)sc2c(O)c(Br)cc(Br)c12	/	-6	28	52*	/
O=C(/C=C/c1ccccc1Cl)Nc1ccncc1	4	-7	38	53*	2
O=C(NCC1CCCO1)c1cc(-c2ccc(F)cc2)no1 (configuration not stated)	6	-4	4	26	14*
O=C(Nc1ccc(Cl)cc1)N[C@@H]1CC[C@@H](CCNS(=O)(=O)c2ccccc2F)O[C@H]1CO	7	/	/	/	/
O=C(c1cc2ccccc2o1)N1CCN(S(=O)(=O)/C=C/c2ccccc2)CC1	0	-4	-5	5	0
Cc1cnc(NC(=O)c2cc3ccccc3o2)s1	-1	38*	11	41	-3
COc1ccc(C(C)NC(=O)Cc2ccc(Br)cc2)cc1 (configuration not stated)	-4	0	22	61*	0
CC(C)(C)c1ccc2c(c1)OC(C(=O)N/N=C\c1ccc[nH]1)CO2 (configuration not stated)	5	4	-73*	-75	0
O=C(C=C=Nc1ccccc1)C(=O)N=C=Cc1ccccc1	-5	4	170	224*	2
COCC#Cc1ccc2c(c1)O[C@@H](CN(C)S(=O)(=O)c1ccc(C)cc1)[C@@H](C)CN([C@H](C)CO)S2(=O)=O	1	/	/	/	/
CC(C)CC#Cc1ccc2c(c1)O[C@@H](CN(C)C)[C@@H](C)CN([C@@H](C)CO)S2(=O)=O	-20	/	/	/	/
COc1cccc(NC(=O)N(C)C[C@H]2Oc3cc(-c4ccccc4F)ccc3S(=O)(=O)N([C@@H](C)CO)C[C@H]2C)c1	2	/	/	/	/
COc1ccc(OC)c2c1C(=O)C(Cl)=C(Cl)C2=O	-2	9	-70*	-71	-6
SMILES	ARNT TACC3 PPI	HSP90 inh	HSF1 inhib	HSF-1 act	HIF activator
CO[C@H]1CN(C)C(=O)c2ccc(NC(=O)C3CCOCC3)cc2OC[C@H](C)N(Cc2nccs2)C[C@H]1C	-6	/	/	/	/
C[C@@H]1CN([C@H](C)CO)S(=O)(=O)c2ccc(-c3ccccc3)cc2O[C@@H]1CN(C)C(=O)c1ccc2c(c1)OCO2	-4	/	/	/	/
CCOC(=O)CSc1nc2c(sc3ccc([N+](=O)[O-])cc32)c(=O)n1Cc1ccco1	-4	-4	162	254*	1
COc1ccc(NC(=O)c2c(-c3ccccc3Cl)noc2C)c(OC)c1	-38	4	18	3	0
O=C(c1ccc(F)cc1)c1ccc(N2CCCCC2)cc1	4	4	31	64*	2
O=C(N/N=C/C(Br)=C/c1ccccc1)c1cccs1	/	-3	108	130*	4
COc1ccccc1NC(=O)CN1CCCCCC1	/	-5	0	23	1
O=C(C1CCCC1)N1CCCCN2[C@H](C1)[C@H](c1ccc(C#CC3(O)CCCC3)cc1)[C@@H]2CO	-2	/	/	/	/
